Several values for one entry are separate records, joined by “and”; a condition that tells them apart may be missing. Equal values may be shown once. Inconclusive results are not listed. Entries that show only a call come without a potency. The source holds several records for some structures; these can differ, active in one and inactive in another. Activity calls are given as the source filed them. Unless noted, calls follow the shape of the dose curve; as a rule, active = well fitted curve in the direction sought with a large enough effect in the repeat runs; inconclusive = weak or mixed curves; inactive = no such curve, though single readings can be large; an effect the other way counts as inactive or inconclusive.
Columns and labels:
[1] = biological target: Calcium and integrin-binding protein 1 (Homo sapiens) (UniProt Q99828); experiment: Primary qHTS for Identification of Calcium Integrin Binding Protein 1 (CIB1) Competitor (AID 1508620; active = well fitted curve in the direction sought with a large enough effect; an effect the other way counts as inactive or inconclusive;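 also: GST tagged CIB1 binding a fluorescein labelled alphaIIb integrin peptide tracer; top concentration of the series differs between compounds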)
Chain of Calcium and integrin-binding protein 1 (Homo sapiens) (Q99828 whole entry, looked up): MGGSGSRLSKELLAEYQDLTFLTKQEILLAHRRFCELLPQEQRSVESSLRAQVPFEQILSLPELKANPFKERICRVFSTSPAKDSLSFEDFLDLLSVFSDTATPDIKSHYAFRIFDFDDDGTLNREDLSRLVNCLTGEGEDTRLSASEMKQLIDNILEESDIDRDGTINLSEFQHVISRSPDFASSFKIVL
Procedure, shortened: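 Fluorescence polarization competition: CIB1-GST (1 uM final) preincubated with compound 15 min at room temperature, then FITC-labeled alphaIIb peptide (100 nM final) added for another 15 min. Polarization read at Ex 480/Em 540.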

[2] = biological target: Cytochrome P450 2D6 (Homo sapiens) (UniProt P10635); experiment: Cytochrome P450 family 2 subfamily D member 6 (CYP2D6) small molecule antagonists: luciferase biochemical (cell-free) qHTS assay (AID 1645840); also: nearly all actives have a fitted effect of over 55% in size; also: potency is read from the fitted curve at half-maximal effect
Chain of Cytochrome P450 2D6 (Homo sapiens) (P10635 whole entry, looked up): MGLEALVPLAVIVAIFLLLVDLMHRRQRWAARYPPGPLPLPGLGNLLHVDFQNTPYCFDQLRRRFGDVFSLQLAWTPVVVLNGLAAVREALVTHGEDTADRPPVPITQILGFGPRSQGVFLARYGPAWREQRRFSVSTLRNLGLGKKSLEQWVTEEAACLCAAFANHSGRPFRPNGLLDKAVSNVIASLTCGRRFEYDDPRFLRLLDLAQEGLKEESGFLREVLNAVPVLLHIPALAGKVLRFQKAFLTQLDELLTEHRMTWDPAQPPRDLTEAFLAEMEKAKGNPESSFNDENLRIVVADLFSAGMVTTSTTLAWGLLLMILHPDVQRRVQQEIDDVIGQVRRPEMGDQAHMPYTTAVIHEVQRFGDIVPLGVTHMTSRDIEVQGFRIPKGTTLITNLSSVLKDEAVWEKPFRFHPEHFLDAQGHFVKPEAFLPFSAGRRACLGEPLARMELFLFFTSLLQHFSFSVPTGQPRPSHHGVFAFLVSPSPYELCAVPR
Procedure, shortened: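 P450-Glo luminescent screen: recombinant CYP2D6 enzyme–proluciferin substrate mix preincubated with compound 10 min at room temperature, then NADPH regeneration added for 1 h at room temperature. Detection reagent added for 20 min; luciferin light read as relative luminescence units.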

[3] = biological target: Cytochrome P450 2C9 (Homo sapiens) (UniProt P11712); experiment: Cytochrome P450 family 2 subfamily C member 9 (CYP2C9) small molecule antagonists: luciferase biochemical (cell-free) qHTS assay (AID 1645842); also: nearly all actives have a fitted effect of over 55% in size; also: potency is read from the fitted curve at half-maximal effect
Chain of Cytochrome P450 2C9 (Homo sapiens) (P11712 whole entry, looked up): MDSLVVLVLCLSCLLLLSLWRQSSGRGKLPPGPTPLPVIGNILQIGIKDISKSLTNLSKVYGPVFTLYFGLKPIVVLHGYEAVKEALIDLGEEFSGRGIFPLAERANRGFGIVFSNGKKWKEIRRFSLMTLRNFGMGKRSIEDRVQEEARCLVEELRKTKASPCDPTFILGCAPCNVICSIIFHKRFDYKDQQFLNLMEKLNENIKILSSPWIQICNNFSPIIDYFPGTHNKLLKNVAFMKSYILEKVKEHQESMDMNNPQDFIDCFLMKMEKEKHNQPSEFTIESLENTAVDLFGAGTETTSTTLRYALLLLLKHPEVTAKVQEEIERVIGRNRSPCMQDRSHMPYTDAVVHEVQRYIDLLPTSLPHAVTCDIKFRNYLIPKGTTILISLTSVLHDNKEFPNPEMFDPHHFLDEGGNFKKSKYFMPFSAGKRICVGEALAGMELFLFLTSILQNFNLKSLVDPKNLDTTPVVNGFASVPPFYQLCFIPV
Procedure, shortened: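 Luminescence, after 20 min with luciferin detection reagent, reflected CYP2C9 turnover during a 1 h NADPH-driven reaction at 37C. Enzyme-substrate mix contained 0.4% bovine serum albumin and was preincubated with compound 10 min at room temperature.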

| Compound | Potency [1] | Potency [2] | Potency [3] |
| --- | --- | --- | --- |
| COc1cccc2c1CCC[C@H]2CN(C)CCc1ccc2ccoc2c1 | inactive | 0.0535 µM (active) | 0.425 µM (active) |
| O=C(Nc1cccnn1)N1CCC(=Cc2cccc(Oc3ccc(C(F)(F)F)cn3)c2)CC1 | inactive | 10.7 µM (active) | inactive |
| NC(Cc1c[nH]c2ccccc12)C(=O)NC(CCC(=O)O)C(=O)O (stereo not given) | inactive | inactive | inactive |
| CNC(=O)COC(=O)NCCC1CCN(c2cccc(C)n2)CC1 | inactive | inactive | inactive |
| CCCCNC(=O)[C@@H]1Cc2ccccc2N1C(=O)[C@@H](N)CC | inactive | inactive | inactive |
| Clc1ccc(CN[C@H]2CCN(c3ncc(Br)cn3)C2)c(Cl)c1 | inactive | 0.674 µM (active) | 8.49 µM (active) |
| O=C1C[C@@H](c2ccc(O)cc2)Oc2cc(O)ccc21 | inactive | inactive | 12 µM (active) |
| O=c1c2cccnc2n(-c2cccc([N+](=O)[O-])c2)c(=O)n1Cc1ccncc1 | inactive | 1.51 µM (active) | 0.268 µM (active) |
| C[C@]12C=CC(=O)C=C1CC[C@@H]1[C@@H]2[C@@H](O)C[C@@]2(C)[C@H]1CC[C@]2(O)C(=O)COC(=O)CCC(=O)O | inactive | inactive | inactive |
| C[C@@H](Nc1cc(NS(=O)(=O)N2CCC2)nc(SCc2cccc(F)c2F)n1)[C@@H](O)CO | inactive | inactive | inactive |
| Cc1nc2c(-c3cnc(N)nc3)nc(N3CCOCC3)nc2n1C(C)C | inactive | inactive | 12 µM (active) |
| O=C1CC(c2ccc([N+](=O)[O-])cc2)=NN1c1ccccc1 | inactive | inactive | 13.5 µM (active) |
| CN1CCC(c2c[nH]c3ccc(NC(=O)c4ccc(F)cc4)cc23)CC1 | inactive | 16.9 µM (active) | inactive |
| NS(=O)(=O)OC[C@@H]1C[C@@H](n2ccc3c(N[C@H]4CCc5ccccc54)ncnc32)C[C@@H]1O | inactive | inactive and 8.49 µM (active) | 21.3 µM (active) |
| COCCCNCC1COc2ccccc2O1 (stereo not given) | inactive | 9.52 µM (active) | inactive |
| COc1ccc([C@@H]2N[C@H](C(=O)O)Cc3c2[nH]c2ccccc32)cc1CN1CCN(c2ccccc2F)CC1 | inactive | 13.5 µM (active) | inactive |
| CC1(C)OC(=O)C(OCC2CC2)=C1c1ccc(S(C)(=O)=O)cc1 | inactive | inactive | 13.5 µM (active) |
| CC(C)Nc1cc(-c2c[nH]c(C(=O)N[C@H](CO)c3cccc(Cl)c3)c2)c(Cl)cn1 | inactive | 19 µM (active) | 4.77 µM (active) |
| Cc1ccc(C(=O)Nc2ccc(Oc3cc4cnn(C)c4cc3-c3cn[nH]c3)c(F)c2)c(=O)n1-c1ccc(F)cc1 | inactive | inactive | 2.68 µM (active) |
| CCc1cc2c(=O)c(-c3nc4ccccc4s3)coc2c(CN2CCCCC2)c1O | inactive | inactive | 0.12 µM (active) |
| Nc1ncnc2c1ncn2[C@H]1CCCO1 | inactive | inactive | inactive |
| Cc1cc(N2CCCCC2)nc2ccccc12 | inactive | 10.7 µM (active) | inactive |
| CCC(=O)NS(=O)(=O)c1ccc(-c2c(-c3ccccc3)noc2C)cc1 | inactive | inactive | 6.74 µM (active) |
| CCOC(=O)c1c(C)nn(-c2cccc([N+](=O)[O-])c2)c1C | inactive | 8.49 µM (active) | 1.07 µM (active) |
| O=C(c1ccccn1)c1cnn2c(-c3ccncc3)ccnc12 | inactive | 13.5 µM (active) | 12 µM (active) |
| COc1ccc(C)c2sc(NC(=O)c3ccncc3)nc12 | inactive | 6.74 µM (active) | 0.849 µM (active) |
| CCC(CC)n1ccc2c(C(=O)NCc3c(C)cc(C)[nH]c3=O)cc(C#N)cc21 | inactive | inactive | 4.77 µM (active) |
| N[C@@H](CC(=O)N1CCn2c(nnc2C(F)(F)F)C1)Cc1[nH]nc2c(F)c(F)ccc12 | inactive | inactive | inactive |
| Cc1cc(C)c(S(=O)(=O)N(Cc2ccc(-c3cccc(S(C)(=O)=O)c3)cc2)Cc2ccc(C(F)(F)F)o2)c(C)c1 | inactive | inactive | 0.268 µM (active) |
| N#Cc1ccc2[nH]c(O)c(-c3ccc(CN4CCOCC4)cn3)c2c1 | inactive | 12 µM (active) and 6.74 µM (active) | inactive and 16.9 µM (active) |
